Data: PubChem BioAssay AID1159580 (chemical genetic matrix, 2015)
Where “and” joins values, the source holds several entries; their conditions need not be identical. Identical values can stand only once. In all, about 5,500 compounds went through this assay and about 2,000 (36%) were called active. Roughly 18% stayed inconclusive and do not appear here. Cut-off read from the data, not from the text of the source: active = normalized growth mostly below about 0.91 (no sharp cut-off); inconclusive = no clear call, values can overlap the other calls; inactive = mostly above about 0.92. The list shows a part of the results.

Assay: chemical genetic growth profiling, strain panel (AID 1159580);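 note: tested at 20 µM; growth read once vehicle control cultures reached saturation at 30 °C; 1 = growth at the plate median or of vehicle wells; lower values mean less growth of the strain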
Settings: S. cerevisiae deletion strains, growth OD

Measured: normalized growth

C[C@]12CCC3c4ccc(O)cc4CCC3C1CC[C@@H]2OC(=O)CCC1CCCC1 (some centres undefined)
inactive: locus YAL021C, strain ccr4, stronger effect = lower value 1.03 | locus YAL026C, strain drs2, stronger effect = lower value 0.997 | locus YAL030W, strain snc1, stronger effect = lower value 1.01 | locus YBL061C, strain skt5, stronger effect = lower value 1 | locus YBR009C, strain hhf1, stronger effect = lower value 1 | locus YBR021W, strain FUR4, stronger effect = lower value 1.02 | locus YBR023C, strain chs3, stronger effect = lower value 1.03 | locus YBR171W, strain sec66, stronger effect = lower value 1.02 | locus YBR229C, strain ROT2, stronger effect = lower value 0.961 | locus YBR231C, strain swc5, stronger effect = lower value 0.98 | locus YBR279W, strain paf1, stronger effect = lower value 1 | locus YCL011C, strain gbp2, stronger effect = lower value 1.02 | locus YCL016C, strain dcc1, stronger effect = lower value 1.03 | locus YCL029C, strain bik1, stronger effect = lower value 1 | locus YCL061C, strain MRC1, stronger effect = lower value 1.01 | locus YCL069W, strain vba3, stronger effect = lower value 1.01 | locus YCR088W, strain abp1, stronger effect = lower value 1.01 | locus YDL005C, strain med2, stronger effect = lower value 1.01 | locus YDL035C, strain GPR1, stronger effect = lower value 0.959 | locus YDL040C, strain nat1, stronger effect = lower value 0.997 | locus YDL074C, strain BRE1, stronger effect = lower value 0.97 | locus YDL101C, strain DUN1, stronger effect = lower value 0.985 | locus YDL185W, strain tfp1, stronger effect = lower value 0.975 | locus YDL192W, strain arf1, stronger effect = lower value 1 | locus YDR001C, strain nth1, stronger effect = lower value 1 | locus YDR069C, strain doa4, stronger effect = lower value 0.989 | locus YDR101C, strain arx1, stronger effect = lower value 0.959 | locus YDR137W, strain rgp1, stronger effect = lower value 1.03 | locus YDR150W, strain NUM1, stronger effect = lower value 0.985 | locus YDR159W, strain sac3, stronger effect = lower value 0.982 | locus YDR162C, strain NBP2, stronger effect = lower value 0.944 | locus YDR195W, strain ref2 1 | locus YDR297W, strain sur2, stronger effect = lower value 1.01 | locus YDR318W, strain mcm21, stronger effect = lower value 1 | locus YDR334W, strain swr1, stronger effect = lower value 1.01 | locus YDR335W, strain msn5, stronger effect = lower value 1.02 | locus YDR388W, stronger effect = lower value 0.991 | locus YDR392W, strain spt3, stronger effect = lower value 0.944 | locus YDR502C, strain sam2, stronger effect = lower value 0.994 | locus YEL003W, strain gim4, stronger effect = lower value 0.988 | locus YEL037C, strain rad23, stronger effect = lower value 0.992 | locus YEL061C, strain CIN8 (second series), stronger effect = lower value 1.01 | locus YEL061C, strain CIN8, stronger effect = lower value 0.989 | locus YER015W, strain faa2, stronger effect = lower value 1 | locus YER016W, strain bim1, stronger effect = lower value 1.01 | locus YER110C, stronger effect = lower value 1.01 | locus YER111C, strain swi4, stronger effect = lower value 1.01 | locus YER155C, strain BEM2 (second series), stronger effect = lower value 1.01 | locus YER155C, strain BEM2, stronger effect = lower value 1 | locus YER167W, strain BCK2, stronger effect = lower value 1.01 | locus YFR010W, strain ubp6, stronger effect = lower value 1.01 | locus YGL078C, strain dbp3, stronger effect = lower value 0.998 | locus YGL086W, strain mad1, stronger effect = lower value 0.994 | locus YGL167C, strain pmr1, stronger effect = lower value 1.01 | locus YGL173C, strain kem1, stronger effect = lower value 1.02 | locus YGL227W, strain vid30, stronger effect = lower value 1.03 | locus YGL240W, strain doc1, stronger effect = lower value 1.05 | locus YGL248W, strain PDE1, stronger effect = lower value 0.99 | locus YGL253W, strain hxk2, stronger effect = lower value 1.01 | locus YGR135W, strain pre9, stronger effect = lower value 1.07 | locus YGR229C, strain SMI1, stronger effect = lower value 0.982 | locus YGR252W, strain gcn5, stronger effect = lower value 1.16 | locus YHR013C, strain ard1, stronger effect = lower value 1.03 | locus YHR027C, strain rpn1, stronger effect = lower value 0.995 | locus YHR030C, strain SLT2, stronger effect = lower value 0.99 and 1.03 | locus YHR079C, strain IRE1 (second series), stronger effect = lower value 0.996 | locus YHR079C, strain IRE1, stronger effect = lower value 1.04 | locus YHR094C, strain hxt1, stronger effect = lower value 0.997 | locus YHR129C, strain ARP1, stronger effect = lower value 0.992 | locus YHR142W, strain chs7, stronger effect = lower value 1.05 | locus YHR200W, strain rpn10, stronger effect = lower value 0.998 | locus YIL066C, strain RNR3, stronger effect = lower value 0.977 | locus YIL073C, strain SPO22, stronger effect = lower value 0.989 | locus YIL125W, strain kgd1, stronger effect = lower value 0.989 | locus YIR030C, strain dcg1, stronger effect = lower value 1.01 | locus YJL092W, strain hpr5, stronger effect = lower value 1.01 | locus YJL095W, strain BCK1 (second series), stronger effect = lower value 1.01 | locus YJL095W, strain BCK1, stronger effect = lower value 1.01 | locus YJL115W, strain asf1, stronger effect = lower value 1.01 | locus YJL129C, strain trk1, stronger effect = lower value 1.03 | locus YJL134W, strain LCB3, stronger effect = lower value 0.979 | locus YJL154C, strain vps35, stronger effect = lower value 1.01 | locus YJL164C, strain tpk1, stronger effect = lower value 0.996 | locus YJL166W, strain qcr8, stronger effect = lower value 1.02 | locus YJL168C, strain set2, stronger effect = lower value 0.995 | locus YJL187C, strain SWE1 (second series), stronger effect = lower value 0.976 | locus YJL187C, strain SWE1, stronger effect = lower value 1.01 | locus YJR043C, strain POL32, stronger effect = lower value 0.967 | locus YJR066W, strain TOR1, stronger effect = lower value 0.929
